Data reported in the supplement of paper PMC6897291.
Where a name gives a salt, the structure may show the parent alone.

tested on: RIVA; test: growth inhibition by drug plus 177Lu-lilotomab satetraxetan (1 - RLU/untreated control) (fraction); higher = stronger inhibition; conditions: 10 nM; time (day): 5; 177Lu-lilotomab satetraxetan 0.5 ug/ml
In short: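 A radiolabelled anti-CD37 antibody conjugate (~600 MBq/mg) was applied for 18 h at 0.5 µg/ml to RIVA and 1 µg/ml to U-2932 cells, with untreated cells run alongside. All cells were washed and seeded at 3,000 cells/well onto library-printed plates at 10/100 nM (RIVA) or 10/1,000 nM (U-2932). Growth inhibition was based on RealTime-Glo luminescence compared with untreated no-drug wells. Daily reads began on day 3 after 1 h at 37°C, with each value being 1 − RLU/mean of the 48 such wells on that plate.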

| Compound | growth inhibition by drug plus 177Lu-lilotomab satetraxetan |
| --- | --- |
| Nc1nc2[nH]cc(CCc3ccc(C(=O)N[C@@H](CCC(=O)O)C(=O)O)cc3)c2c(=O)[nH]1 [Pemetrexed] | 0.483 |
| COc1cc2nccc(Oc3ccc(NC(=O)Nc4cc(C)on4)c(Cl)c3)c2cc1OC [Tivozanib (AV-951)] | 0.57 |
| CCC(=O)N1CCN(c2ccc(-n3c(=O)ccc4cnc5ccc(-c6cnc7ccccc7c6)cc5c43)cc2C(F)(F)F)CC1 [Torin 1] | 0.631 |
| COc1cccc2c1C(=O)c1c(O)c3c(c(O)c1C2=O)C[C@@](O)(C(=O)CO)C[C@@H]3O[C@H]1C[C@H](N)[C@@H](O)[C@H](C)O1 [Epirubicin Hydrochloride] | 0.829 |
| Clc1ccc(Nc2nnc(Cc3ccncc3)c3ccccc23)cc1 [Vatalanib dihydrochloride (PTK787)] | 0.527 |
| COc1cc2nccc(Oc3ccc(NC(=O)C4(C(=O)Nc5ccc(F)cc5)CC4)cc3)c2cc1OC [XL-184 free base (Cabozantinib)] | 0.621 |
| C[C@@H](O[C@H]1OCCN(Cc2n[nH]c(=O)[nH]2)[C@H]1c1ccc(F)cc1)c1cc(C(F)(F)F)cc(C(F)(F)F)c1 [Aprepitant (MK-0869)] | 0.481 |
| COc1cc2c(cc1O)CC[C@@H]1[C@@H]2CC[C@]2(C)[C@@H](O)CC[C@@H]12 [2-Methoxyestradiol] | 0.548 |
| CNCc1ccc(-c2[nH]c3cc(F)cc4c3c2CCNC4=O)cc1 | 0.55 |
| CC[C@@]1(O)C(=O)OCc2c1cc1n(c2=O)Cc2cc3c(CN(C)C)c(O)ccc3nc2-1 [Topotecan HCl] | 0.913 |
| Nc1cc(C(F)(F)F)c(-c2cc(N3CCOCC3)nc(N3CCOCC3)n2)cn1 | 0.461 |
| CC(C)(C)c1ccc(S(=O)(=O)/C=C/C#N)cc1 | 0.567 |
| C[C@]1(c2nc3c(C(N)=O)cccc3[nH]2)CCCN1 [ABT-888 (Veliparib)] | 0.516 |
| Cc1ccc(NC(=O)c2ccc(CN3CC[C@H](N(C)C)C3)c(C(F)(F)F)c2)cc1Nc1nccc(-c2cncnc2)n1 [Bafetinib (INNO-406)] | 0.652 |
| C[C@]12CC[C@@H]3c4ccc(O)cc4CC[C@H]3[C@@H]1CCC2=O [Estrone] | 0.585 |
| O=C(c1ccc(OCCN2CCCCC2)cc1)c1c(-c2ccc(O)cc2)sc2cc(O)ccc12 [Evista (Raloxifene Hydrochloride)] | 0.511 |
| CCN(CC)CCNC(=O)c1c(C)[nH]c(/C=C2\C(=O)Nc3ccc(F)cc32)c1C [Sunitinib Malate (Sutent)] | 0.477 |
| CCOc1ccc(Nc2nc(-c3c(C)nc4ccccn34)cs2)cc1 | 0.61 |
| C=CC(=O)N1CCC[C@@H](n2nc(-c3ccc(Oc4ccccc4)cc3)c3c(N)ncnc32)C1 | 0.848 |

| Compound | growth inhibition by drug plus 177Lu-lilotomab satetraxetan |
| --- | --- |
| CS(=O)(=O)c1cccc(CNc2nc(Nc3ccc4c(c3)CCC(=O)N4)ncc2C(F)(F)F)c1 | 0.572 |
| CC(NC(=O)c1ccccc1/N=C/c1c(O)ccc2ccccc12)c1ccccc1 (stereo not drawn) [Sirtinol] | 0.506 |
| CN(Cc1cnc2nc(N)nc(N)c2n1)c1ccc(C(=O)N[C@@H](CCC(=O)O)C(=O)O)cc1 [Abitrexate (Methotrexate)] | 0.508 |
| OCCn1cc(-c2cnc3nnn(Cc4ccc5ncccc5c4)c3n2)cn1 | 0.599 |
| COc1cc(Nc2ncc(F)c(Nc3ccc4c(n3)NC(=O)C(C)(C)O4)n2)cc(OC)c1OC [R406(free base)] | 0.602 |
| COc1cccc2c1C(=O)c1c(O)c3c(c(O)c1C2=O)C[C@@](O)(C(=O)CO)C[C@@H]3O[C@H]1C[C@H](N)[C@H](O)[C@H](C)O1 [Doxorubicin (Adriamycin)] | 0.909 |
| CN(NC(=O)CC(=O)NN(C)C(=S)c1ccccc1)C(=S)c1ccccc1 [Elesclomol] | 0.972 |
| CN(C)CCOc1ccc(/C(=C(/CCCl)c2ccccc2)c2ccccc2)cc1 [Toremifene Citrate (Fareston, Acapodene)] | 0.729 |
| CN1CCN(CCOc2cc(OC3CCOCC3)c3c(Nc4c(Cl)ccc5c4OCO5)ncnc3c2)CC1 [Saracatinib (AZD0530)] | 0.508 |
| CC(C)C[C@H](NC(=O)[C@H](Cc1ccccc1)NC(=O)c1cnccn1)B(O)O [Bortezomib (Velcade)] | 0.976 |
| Cn1cncc1[C@@](N)(c1ccc(Cl)cc1)c1ccc2c(c1)c(-c1cccc(Cl)c1)cc(=O)n2C [Tipifarnib (Zarnestra)] | 0.452 |
| COC(=O)c1ccc2c(C(=Nc3ccc(N(C)C(=O)CN4CCN(C)CC4)cc3)c3ccccc3)c(O)[nH]c2c1 [BIBF1120 (Vargatef)] | 0.461 |
| CC[C@@H]1/C=C(\C)C[C@H](C)C[C@H](OC)[C@H]2O[C@@](O)(C(=O)C(=O)N3CCCC[C@H]3C(=O)O[C@H](/C(C)=C/[C@@H]3CC[C@H](Cl)[C@H](OC)C3)[C@H](C)[C@@H](O)CC1=O)[C@H](C)C[C@@H]2OC [Pimecrolimus] | 0.662 |
| CN(C)CCOc1ccc(-c2nc(-c3ccncc3)c(-c3ccc4c(c3)CC/C4=N\O)[nH]2)cc1 | 0.536 |
| COc1ccc(CCN2CCN(CCCc3ccccc3)CC2)cc1OC | 0.343 |
| CNC(=O)c1cc(Oc2ccc(NC(=O)Nc3cc(C(C)(C)C)nn3-c3ccc4ncccc4c3)c(F)c2)ccn1 [DCC-2036 (Rebastinib)] | 0.586 |
| CCC(C)(C)C(=O)O[C@H]1C[C@@H](C)C=C2C=C[C@H](C)[C@H](CC[C@@H]3C[C@@H](O)CC(=O)O3)[C@H]21 [Simvastatin (Zocor)] | 0.575 |
| CCc1ccc(CCOc2ccc(CC3SC(=O)NC3=O)cc2)nc1 (stereo not drawn) [Pioglitazone (Actos)] | 0.604 |
| O=C(O)C(Cc1c[nH]c2ccccc12)N1C(=O)c2ccccc2C1=O (stereo not drawn) | 0.475 |
